# SENP8 block-1 = blocks human SENP8 cleavage of Nedd8 substrate; recombinant SENP8, Nedd8 substrate fluorescence; inhibition, % at 20 µM; 360,000 tested, 0.64% active; AID 602440; Q96LD8; in the data active = inhibition mostly above about 40%, no sharp cut-off; inactive = mostly below about 27%
# SENP6 block = inhibitors of human SENP6 protease; Q9GZR1; AID 2599; Recombinant SENP6 catalytic domain, aminoluciferin luminescence; 330,000 tested, 1.8% active; inhibition, % at 10 µM;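 active = inhibition above about 50% at the single tested dose, limit read from the data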;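 note: plate controls were DMSO wells with enzyme for no effect and DMSO wells lacking enzyme for full effect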
# EBI2 block = EBI2 (human) antagonism | AID 651636 | P32249 | 360,000 tested, 0.81% active | EBI2 beta-arrestin recruitment, luminescence, 7a,25-OHC stimulated | inhibition, % at 5 µM; in the data active = inhibition above about 38%;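 note: enzyme fragment complementation signal reports receptor beta-arrestin coupling in cells; 0% = agonist plus DMSO wells and 100% = wells without agonist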
# AHR act = human AHR activation | P35869 | AHR-responsive luciferase reporter cells, luminescence | 320,000 tested, 2.5% active | activation, % at 5 µM; in the data active = activation above about 47%;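 note: 0% = vehicle wells and 100% = reference agonist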
# Target sequence (P35869 whole entry, looked up): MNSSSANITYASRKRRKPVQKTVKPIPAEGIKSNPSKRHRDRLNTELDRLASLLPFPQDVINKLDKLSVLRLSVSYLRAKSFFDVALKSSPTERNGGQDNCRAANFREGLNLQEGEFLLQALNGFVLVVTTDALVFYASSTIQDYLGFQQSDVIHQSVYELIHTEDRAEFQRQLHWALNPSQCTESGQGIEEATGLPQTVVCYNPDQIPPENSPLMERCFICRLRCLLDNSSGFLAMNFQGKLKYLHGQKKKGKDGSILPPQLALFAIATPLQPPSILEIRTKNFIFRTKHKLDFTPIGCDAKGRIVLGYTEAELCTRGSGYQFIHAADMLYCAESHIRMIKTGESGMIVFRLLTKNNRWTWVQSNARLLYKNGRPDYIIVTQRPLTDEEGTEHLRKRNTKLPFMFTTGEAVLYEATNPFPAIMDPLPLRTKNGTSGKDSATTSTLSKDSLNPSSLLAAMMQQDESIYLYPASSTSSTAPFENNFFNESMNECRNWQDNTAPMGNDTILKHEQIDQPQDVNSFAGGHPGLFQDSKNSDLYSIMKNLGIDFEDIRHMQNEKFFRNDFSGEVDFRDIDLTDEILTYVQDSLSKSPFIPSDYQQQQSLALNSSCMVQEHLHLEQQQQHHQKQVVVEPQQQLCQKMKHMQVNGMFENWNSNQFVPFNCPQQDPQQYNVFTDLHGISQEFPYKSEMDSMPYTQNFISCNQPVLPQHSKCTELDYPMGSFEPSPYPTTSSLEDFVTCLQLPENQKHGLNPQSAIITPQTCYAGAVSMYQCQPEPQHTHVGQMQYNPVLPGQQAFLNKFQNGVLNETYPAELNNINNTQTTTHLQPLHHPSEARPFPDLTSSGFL
# SENP7 block = SENP7 protease inhibition | 330,000 tested, 1.5% active | inhibition, % at 5 µM | AID 434973 | recombinant SENP7, Z-RLRGG-aminoluciferin luminescence, 40 min | Q9BQF6;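 active = inhibition above about 50% at the single test dose, limit read from the data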;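 note: plate controls were DMSO with enzyme for no effect and no enzyme buffer wells for full effect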
# SENP8 block-2 = blocks the human protease SENP8; purified SENP8, Z-RLRGG-aminoluciferin cleavage, luminescence; 330,000 tested, 1.2% active; inhibition, % at 10 µM; in the data active = inhibition above about 50%
# SENP8 confirm = human SENP8 inhibition, confirmed | shares compounds with SENP7 block | inhibition, % at 12.5 µM | 6,200 tested, 40% active | Recombinant SENP8, Z-RLRGG-aminoluciferin luminescence, 60 min;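 active = mean inhibition across replicates above about 50%, limit read from the data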
# SENP6 conf = confirmation of human SENP6 protease inhibitors | shares compounds with SENP7 block | recombinant SENP6, Z-RLRGG-aminoluciferin luminescence | inhibition, % at 12.5 µM | 6,200 tested, 58% active | AID 488915
# SENP7 confirm = human SENP7 inhibition, confirmed | shares compounds with SENP7 block | recombinant SENP7, Z-RLRGG-aminoluciferin luminescence, 40 min | inhibition, % at 12.5 µM | 6,200 tested, 69% active
# Casp3 select = inhibits human caspase-3 in SENP selectivity test | AID 488918 | shares compounds with SENP7 block | purified caspase-3, Z-DEVD-aminoluciferin luminescence, 60 min | 6,200 tested, 60% active | inhibition, % at 12.5 µM;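 active = mean inhibition above about 50%, limit read from the data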;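 note: plate controls were enzyme with DMSO for no effect and wells without caspase-3 for full effect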
# Luc interf = interferes with luciferase luminescence in SENP counter-screen; shares compounds with SENP7 block; Pre-incubated SENP8/Z-RLRGG-aminoluciferin, luciferase luminescence interference; inhibition, % at 12.5 µM; 6,200 tested, 39% active; AID 488919;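 active = mean inhibition above about 50% when retested at one dose, limit read from the data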;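 note: plate controls were DMSO wells with completed reaction for no effect and substrate without enzyme for full effect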
# Numbers without * were called inactive; i = inactive; nt = not tested or not shown. This is a sample that favours compounds with a hit; in the whole collection about 5% have one here.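 Rule for the calls, unless noted: active = mean inhibition above about 50% in the one-dose retest (limit read from the data); inactive = the rest.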
SMILES,SENP8 block-1,SENP6 block,EBI2 block,AHR act,SENP7 block,SENP8 block-2,SENP8 confirm,SENP6 conf,SENP7 confirm,Casp3 select,Luc interf
COC(=O)c1ccc(OCC(=O)c2ccccc2)cc1,14,35,16,12,57*,26,52*,51*,84*,73*,62*
Cc1ccc(/C=N/NC(=O)c2n[nH]c3c2CCCC3)cc1,20,-14,-18,30,4,-5,nt,nt,nt,nt,nt
CCc1cc2cc(C(=O)Nc3ccc(F)cc3)sc2s1,13,48,2,-6,79*,18,5,12,-3,11,-6
COc1cc(/C=C2\OC(=O)c3c(OC)cccc32)ccc1O,-402,64*,-13,15,47,24,26,29,82*,58*,68*
CC1=NN(C(N)=S)C(=O)C1N=Nc1ccccc1Cl (configuration not stated),42*,89*,-3,3,53*,83*,43,90*,98*,82*,31
CC(=O)c1c(C)[nH]c(C(=O)Nc2cccc(C)n2)c1C,-8,-9,-13,5,9,-15,nt,nt,nt,nt,nt
O=C(COC(=O)c1cccnc1Cl)c1ccc(OC(F)F)cc1,8,24,7,-3,86*,71*,-2,77*,97*,89*,78*
CCOC(=O)c1c(NC(=O)CN2CCN(S(=O)(=O)c3cc(Cl)ccc3Cl)CC2)sc(C(=O)N(C)C)c1C,-6,nt,14,nt,nt,nt,nt,nt,nt,nt,nt
COc1cccc(-c2csc(NC3OC(=O)c4c3ccc(OC)c4OC)n2)c1 (configuration not stated),15,-25,-5,6,-5,-13,nt,nt,nt,nt,nt
N/C(=N\OC(=O)c1cccc2ccccc12)c1ccccn1,-45,80*,-18,61*,77*,69*,81*,79*,94*,79*,84*
O=C(CCNC(=O)C1CCN(S(=O)(=O)c2ccc(F)cc2)CC1)NCc1ccccn1,14,nt,-12,nt,nt,nt,nt,nt,nt,nt,nt
C[C@@H]1CN([C@H](C)CO)C(=O)CCCn2nncc2CO[C@H]1CN(C)C(=O)Cc1ccccc1,13,nt,1,nt,nt,nt,nt,nt,nt,nt,nt
COc1ccc(NC(=O)C2CCC(N3C(=O)C4C5C=CC(C5)C4C3=O)CC2)cc1 (configuration not stated),20,-7,4,3,2,2,nt,nt,nt,nt,nt
Oc1ccc(Cl)cc1CNc1cccc2cccnc12,35,84*,1,26,65*,88*,-7,18,5,4,6
Nc1ncc(Br)cc1N=Cc1ccccc1,27,72*,-5,36,17,28,12,9,19,18,14
CN(Cc1ccccc1)C(=O)C1CCCN(Cc2cccc(Cl)c2)C1 (configuration not stated),6,-3,-1,-1,-2,3,nt,nt,nt,nt,nt
O=C(Nc1ccc(F)c(F)c1)c1ccc2c(c1)OCO2,5,71*,2,5,-5,67*,73*,74*,91*,76*,48
O=C(/C=C/c1ccco1)Nc1cc(Cl)ccc1C(=O)O,-44,73*,-5,1,7,56*,72*,71*,88*,70*,75*
O=C(CNc1cccc2ccccc12)N/N=C/C=C/c1ccco1,-86,82*,6,3,32,60*,1,6,13,4,3
Cc1ccc(S(=O)(=O)N[C@H](C(=O)N2CCC(C(=O)NCC(=O)O)CC2)C(C)C)cc1,18,-9,3,1,-3,-13,nt,nt,nt,nt,nt
O=C(Nc1cccc(F)c1)Nc1ccc2c(c1)CCC2,8,63*,11,-4,72*,-33,-13,-29,78*,29,18

# Screening data as filed in PubChem.
